From PubChem BioAssay (EPA / NIEHS)
Activity calls are given as the source filed them. How the source made its calls: active means hit-call score of the fitted dose curve at least 0.9, where 1 is the maximum; inactive means score below 0.9.

Legend:
[1] = read-out: Monocyte Chemoattractant Protein-1 (MCP1), CCL2 (gene 6347); assay: BSK_LPS_MCP1: BioMAP Diversity Plus: LPS Assay for Monocyte Chemoattractant Protein-1 (MCP1) Biomarker Activity (AID 2283081); settings: primary human HUVEC with PBMC; actives raise or lower the signal
How it was run: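 Secreted MCP-1 read by ELISA at 24 h post-dosing in an LPS-activated co-culture of endothelial cells with peripheral blood mononuclear cells. Fits run in both directions, DMSO as baseline; parallel SRB staining tracks overt cytotoxicity.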

[2] = BSK_LPS_PGE2: BioMAP Diversity Plus: LPS Assay for Prostaglandin E2 (PGE2) Biomarker Activity (AID 2283082); settings: primary human HUVEC with PBMC; actives raise or lower the signal
How it was run: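 Primary human endothelial cells and blood mononuclear cells, co-cultured with LPS, receive test chemical; PGE2 ELISA follows at 24 h, with SRB-stained parallel cultures flagging cytotoxicity.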

[3] = read-out: Tissue Factor, F3 (gene 2152); assay: BSK_LPS_TissueFactor: BioMAP Diversity Plus: LPS Assay for Tissue Factor Biomarker Activity (AID 2283084); settings: primary human HUVEC with PBMC; actives raise or lower the signal
How it was run: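 Compound was added to an endothelial cell/PBMC co-culture, and after 24 h tissue factor (CD142) was read by ELISA. Gain or loss of signal was fitted against a DMSO baseline, and parallel SRB staining (560 nm) tracked overt cytotoxicity.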

[4] = read-out: Tumor necrosis factor (Homo sapiens) (UniProt P01375); assay: BSK_LPS_TNFa: BioMAP Diversity Plus: LPS Assay for Tumour Necrosis Factor alpha (TNFa) Biomarker Activity (AID 2283085); settings: primary human HUVEC with PBMC; actives raise or lower the signal;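 on AC50: TNFa protein level quantified by ELISA in the co-culture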
How it was run: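 ELISA-based TNFa endpoint in a human endothelial–PBMC co-culture sampled 24 h post-exposure. Curves were fitted in both directions using DMSO as baseline of activity.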

[5] = read-out: Vascular cell adhesion molecule 1 (VCAM1), VCAM1 (gene 7412); assay: BSK_LPS_VCAM1: BioMAP Diversity Plus: LPS Assay for Vascular cell adhesion molecule 1 (VCAM1) Biomarker Activity (AID 2283086); settings: primary human HUVEC with PBMC; actives raise or lower the signal
How it was run: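 Measured by ELISA: VCAM-1 in LPS-activated HUVEC/PBMC co-cultures 24 h after treatment. Values reflect bidirectional fitting with DMSO as baseline.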

CD38, CD38 (gene 952) = assay: BSK_SAg_CD38: BioMAP Diversity Plus: SAg Assay for CD38 Biomarker Activity (AID 2283087); settings: primary human HUVEC with PBMC; actives raise or lower the signal
How it was run: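 Measures CD38 on a human endothelial/PBMC co-culture driven by SEB and TSST-1, 24 h after compound exposure, using ELISA with fluorescence detection; DMSO defines baseline for bidirectional curve fitting.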

CD40, CD40 (gene 958) = assay: BSK_SAg_CD40: BioMAP Diversity Plus: SAg Assay for CD40 Biomarker Activity (AID 2283088); settings: primary human HUVEC with PBMC; actives raise or lower the signal
How it was run: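 CD40 is measured by fluorescence ELISA in an endothelial/PBMC primary human co-culture at 24 h post-dose. Fitting is bidirectional, DMSO baseline. Parallel SRB staining (560 nm) flags cytotoxicity.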

CD69, CD69 (gene 969) = assay: BSK_SAg_CD69: BioMAP Diversity Plus: SAg Assay for CD69 Biomarker Activity (AID 2283089); settings: primary human HUVEC with PBMC; actives raise or lower the signal;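 on AC50: cell surface CD69 protein quantified by ELISA with fluorescence detection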
How it was run: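 HUVEC co-cultured with PBMC were dosed with chemical, and CD69 was measured by ELISA with fluorescence read-out 24 h later. Bidirectional curve fitting used DMSO as negative control and activity baseline.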

[6] = read-out: Monocyte Chemoattractant Protein-1 (MCP1), CCL2 (gene 6347); assay: BSK_SAg_MCP1: BioMAP Diversity Plus: SAg Assay for Monocyte Chemoattractant Protein-1 (MCP1) Biomarker Activity (AID 2283090); settings: primary human HUVEC with PBMC; actives raise or lower the signal
How it was run: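 Values derive from bidirectional fitting of ELISA-measured MCP1 against DMSO controls. Readings were taken 24 h after dosing human vascular endothelial cells co-cultured with peripheral blood mononuclear cells under superantigen stimulation.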

[7] = read-out: E-selectin (Homo sapiens) (UniProt P16581); assay: BSK_SAg_Eselectin: BioMAP Diversity Plus: SAg Assay for Eselectin Biomarker Activity (AID 2283091); settings: primary human HUVEC with PBMC; actives raise or lower the signal
How it was run: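 Cell-surface E-selectin is read by ELISA at 24 h in the SAg co-culture of HUVEC and PBMC. Curves are fitted in both directions relative to DMSO. Parallel SRB total-protein staining tracks overt toxicity.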

[8] = read-out: Monokine induced gamma interferon (MIG), CXCL9 (gene 4283); assay: BSK_SAg_MIG: BioMAP Diversity Plus: SAg Assay for Monokine induced gamma interferon (MIG) Biomarker Activity (AID 2283092); settings: primary human HUVEC with PBMC; actives raise or lower the signal
How it was run: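 HUVEC plus human PBMC co-culture, chemicals dosed and MIG (CXCL9) quantified by ELISA at 24 h. Bidirectional curve fitting against DMSO as negative control and baseline, so both gain and loss of signal count as activity.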

[9] = BSK_SAg_PBMCCytotoxicity: PBMC Cytotoxicity Assessment in the BioMAP Diversity Plus: SAg Assay (AID 2283093); settings: primary human HUVEC with PBMC;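 further: fitted both ways against DMSO so a hit may be loss or gain of signal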
How it was run: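 PBMC viability by Alamar Blue reduction, fluorescence read at 546/580 nm after 6 h dye exposure. Cells were dosed 1 h before SEB plus TSST-1 activation (20 ng/mL final each), then held 90 h; endothelial/PBMC human co-culture.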

[10] = BSK_SAg_SRB: Viability Assessment in the BioMAP Diversity Plus: SAg Assay (AID 2283096); settings: primary human HUVEC with PBMC;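 further: cells read one day after compound addition; hits may be either gain or loss of signal compared with DMSO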
How it was run: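 Compounds were added to a human vascular co-culture of umbilical vein endothelium and PBMC. After 24 h, parallel cultures were fixed with 10% TCA, stained with 0.1% sulforhodamine B and read at 560 nm. Gain or loss of signal was fitted relative to DMSO.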

[11] = read-out: Macrophage colony-stimulating factor (MCSF), CSF1 (gene 1435); assay: BSK_LPS_MCSF: BioMAP Diversity Plus: LPS Assay for Macrophage colony-stimulating factor (MCSF) Biomarker Activity (AID 2283083); settings: primary human HUVEC with PBMC; actives raise or lower the signal
How it was run: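 Bidirectional fitting against DMSO was applied to M-CSF levels read by ELISA at 24 h post-dose. The system pairs human umbilical vein endothelium with peripheral blood mononuclear cells; parallel SRB staining tracked cytotoxicity.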

[12] = read-out: Interleukin-8 (IL8), CXCL8 (gene 3576); assay: BSK_SAg_IL8: BioMAP Diversity Plus: SAg Assay for Interleukin-8 (IL8) Biomarker Activity (AID 2283094); settings: primary human HUVEC with PBMC; actives raise or lower the signal
How it was run: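 Primary human endothelial cells with PBMC, exposed 24 h; IL-8 determined by ELISA, analysed bidirectionally relative to DMSO.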

[13] = BSK_SAg_Proliferation: Cell Proliferation Assessment in the BioMAP Diversity Plus: SAg Assay (AID 2283095); settings: primary human HUVEC with PBMC;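 further: relative cell number as total protein by SRB absorbance in sub-confluent culture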
How it was run: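 A human primary co-culture of umbilical vein endothelium and blood mononuclear cells receives compound; relative cell number is quantified at 96 h by SRB staining and 560 nm absorbance, with DMSO-referenced bidirectional curve fitting.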

Tumor necrosis factor (Homo sapiens), sequence (P01375 whole entry, looked up): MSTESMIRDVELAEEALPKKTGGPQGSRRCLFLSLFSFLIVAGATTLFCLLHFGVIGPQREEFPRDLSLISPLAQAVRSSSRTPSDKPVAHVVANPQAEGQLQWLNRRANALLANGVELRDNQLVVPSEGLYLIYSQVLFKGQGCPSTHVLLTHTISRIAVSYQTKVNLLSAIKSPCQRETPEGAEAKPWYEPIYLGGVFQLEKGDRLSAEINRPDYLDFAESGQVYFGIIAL
E-selectin (Homo sapiens), sequence (P16581 whole entry, looked up): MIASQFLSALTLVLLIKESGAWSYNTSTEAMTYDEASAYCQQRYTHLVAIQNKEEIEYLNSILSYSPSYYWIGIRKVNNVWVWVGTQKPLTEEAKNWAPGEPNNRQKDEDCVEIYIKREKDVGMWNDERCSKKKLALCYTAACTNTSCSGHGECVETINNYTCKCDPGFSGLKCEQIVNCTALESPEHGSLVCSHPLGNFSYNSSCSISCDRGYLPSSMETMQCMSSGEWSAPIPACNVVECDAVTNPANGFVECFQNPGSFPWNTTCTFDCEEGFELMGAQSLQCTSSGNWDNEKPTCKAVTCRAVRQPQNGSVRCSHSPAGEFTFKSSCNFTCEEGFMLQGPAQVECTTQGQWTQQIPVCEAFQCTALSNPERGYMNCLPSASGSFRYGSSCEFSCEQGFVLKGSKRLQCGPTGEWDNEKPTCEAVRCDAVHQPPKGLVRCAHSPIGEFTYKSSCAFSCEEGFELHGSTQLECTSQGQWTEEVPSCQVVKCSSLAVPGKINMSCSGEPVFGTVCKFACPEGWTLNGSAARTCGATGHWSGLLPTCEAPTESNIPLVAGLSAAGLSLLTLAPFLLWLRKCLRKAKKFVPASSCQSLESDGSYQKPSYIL

For NC(N)=O, the outcome [1] was “inactive”, the outcome [2] was “inactive” and the outcome [3] was “inactive”. The outcome [4] was “inactive”, the outcome [5] was “inactive” and the outcome (CD38, CD38 (gene 952)) was “inactive”. The outcome (CD40, CD40 (gene 958)) was “inactive”, the outcome (CD69, CD69 (gene 969)) was “inactive” and the outcome [6] was “inactive”. The outcome [7] was “inactive”, the outcome [8] was “inactive” and the outcome [9] was “inactive”. The outcome [10] was “inactive”.

In the case of FC(F)(F)C(F)(F)C(F)(F)C(F)(F)C(F)(F)C(F)(F)I, the outcome [2] is reported as “inactive”, the outcome [11] is reported as “inactive” and the outcome [3] is reported as “inactive”. The outcome [4] was “inactive”, the outcome [5] was “inactive” and the outcome (CD38, CD38 (gene 952)) was “inactive”. The outcome (CD40, CD40 (gene 958)) was “inactive”, the outcome (CD69, CD69 (gene 969)) was “inactive” and the outcome [6] was “inactive”. For the same molecule, the outcome [7] was “inactive”, the outcome [8] was “inactive” and the outcome [9] was “inactive”. The outcome [12] was “inactive”, the outcome [13] was “inactive” and the outcome [10] was “inactive”.

In the case of O=S1(=O)CCCO1, the outcome [2] is reported as “inactive”, the outcome [3] is reported as “inactive” and the outcome [4] is reported as “inactive”. The outcome [5] was “inactive”, the outcome (CD38, CD38 (gene 952)) was “inactive” and the outcome (CD40, CD40 (gene 958)) was “inactive”. The outcome (CD69, CD69 (gene 969)) was “inactive”, the outcome [6] was “inactive” and the outcome [7] was “inactive”. For the same molecule, the outcome [8] was “inactive”, the outcome [9] was “inactive” and the outcome [12] was “inactive”. The outcome [10] was “inactive”.

For C[C@]12C=CC(=O)C=C1CC[C@H]1[C@@H]3C[C@@H](O)[C@](O)(C(=O)CO)[C@@]3(C)C[C@H](O)[C@@]12F, the outcome [2] was “inactive”, the outcome [3] was “inactive” and the AC50 [4] was 0.557 µM (active). For the same molecule, the outcome [5] was “inactive”, the outcome (CD38, CD38 (gene 952)) was “inactive” and the outcome (CD40, CD40 (gene 958)) was “inactive”. For the same molecule, the outcome (CD69, CD69 (gene 969)) was “inactive”, the AC50 [6] was 5.08 µM (active) and the AC50 [7] was 3.66 µM (active). For the same molecule, the outcome [8] was “inactive”, the outcome [9] was “inactive” and the outcome [12] was “inactive”. The outcome [10] was “inactive”.

For Cc1cccc(O)c1C, the outcome [2] was “inactive”, the outcome [11] was “inactive” and the outcome [3] was “inactive”. For the same molecule, the outcome [4] was “inactive”, the outcome [5] was “inactive” and the outcome (CD40, CD40 (gene 958)) was “inactive”. The outcome (CD69, CD69 (gene 969)) was “inactive”, the outcome [6] was “inactive” and the outcome [7] was “inactive”. For the same molecule, the outcome [8] was “inactive”, the outcome [9] was “inactive” and the outcome [10] was “inactive”.

With CCCCCCCC1CCC(=O)O1 (configuration not stated) the outcome [2] was “inactive”, the outcome [11] was “inactive” and the outcome [3] was “inactive”. For the same molecule, the outcome [4] was “inactive”, the outcome [5] was “inactive” and the outcome (CD40, CD40 (gene 958)) was “inactive”. For the same molecule, the outcome (CD69, CD69 (gene 969)) was “inactive”, the outcome [6] was “inactive” and the outcome [7] was “inactive”. The outcome [8] was “inactive”, the outcome [12] was “inactive” and the outcome [13] was “inactive”. For the same molecule, the outcome [10] was “inactive”.

In the case of O=C(Cl)C(F)(F)C(F)(F)C(F)(F)C(=O)Cl, the outcome [2] is reported as “inactive”, the outcome [3] is reported as “inactive” and the outcome [4] is reported as “inactive”. For the same molecule, the outcome [5] was “inactive”, the outcome (CD40, CD40 (gene 958)) was “inactive” and the outcome (CD69, CD69 (gene 969)) was “inactive”. For the same molecule, the outcome [6] was “inactive”, the outcome [7] was “inactive” and the outcome [8] was “inactive”. For the same molecule, the outcome [9] was “inactive”, the outcome [12] was “inactive” and the outcome [13] was “inactive”. For the same molecule, the outcome [10] was “inactive”.

For CCc1cccc(CC)c1N, the outcome [2] was “inactive”, the outcome [3] was “inactive” and the outcome [4] was “inactive”. For the same molecule, the outcome [5] was “inactive”, the outcome (CD38, CD38 (gene 952)) was “inactive” and the outcome (CD40, CD40 (gene 958)) was “inactive”. For the same molecule, the outcome (CD69, CD69 (gene 969)) was “inactive”, the outcome [6] was “inactive” and the outcome [7] was “inactive”. For the same molecule, the outcome [8] was “inactive”, the outcome [9] was “inactive” and the outcome [13] was “inactive”. The outcome [10] was “inactive”.

For CC(C)C(=O)Nc1ccc([N+](=O)[O-])c(C(F)(F)F)c1, the outcome [2] was “inactive”, the outcome [3] was “inactive” and the outcome [4] was “inactive”. For the same molecule, the outcome [5] was “inactive”, the outcome (CD40, CD40 (gene 958)) was “inactive” and the AC50 (CD69, CD69 (gene 969)) was 20 µM (active). For the same molecule, the outcome [6] was “inactive”, the outcome [7] was “inactive” and the outcome [8] was “inactive”. For the same molecule, the outcome [9] was “inactive”, the outcome [13] was “inactive” and the outcome [10] was “inactive”.
